Our source for the Potency values is PubChem BioAssay AID588397 (National Center for Advancing Translational Sciences (NCATS), 2011).

In all, about 1,300 compounds went through this assay and about 1,000 (77%) were called active. About 7% were inconclusive and are not listed. Calls follow the shape of the dose curve; as a rule, active = well fitted inhibition curve with a large enough effect; inconclusive = small, poorly fitted or top-dose-only effect; inactive = no such curve, though single readings can be large or run the other way. So high a share suggests a set chosen from earlier hits. Some of the results follow.
Potency is read from the fitted curve at half-maximal effect.

A short description of the assay: qHTS of small molecules that selectively kill Giardia lamblia: Hit Validation.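 Also: viability measured as ATP content by luminescence so killing lowers signal; nearly all actives have a fitted effect of over 65% in size.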 As to conditions: Giardia lamblia trophozoite viability, dose-response; series mostly up to 38.3 µM. The source says:
Giardia lamblia is a human pathogen afflicting impoverished nations, and the most common cause of outbreaks of diarrhea in the United States. Giardia has been classified by the CDC as a category B bioterrorism organism. The favored anti giardiasis drugs in the US are metronidazole or tinidazole, compounds that have undesirable side effects. Moreover, increasing resistance to drug regimes and recurrence are a concern. It is thus clear that alternative drug treatments are needed.
In a collaboration between the University of Maryland, College Park and the NIH Chemical Genomics Center, a bioluminescence Giardia viability assay based on the trophozoites' ATP content was developed. This assay is suitable for high throughput screening, and miniaturized the assay for compound screening in 1536-well plates. The goal of the project is to screen the Molecular Libraries Small Molecule Repository (MLSMR) for compounds that selectively kill Giardia trophozoites.
NIH Chemical Genomics Center [NCGC]
NIH Molecular Libraries Probe Centers Network [MLPCN]
Assay Submitter (PI): Osnat Herzberg, University of Maryland, College Park, MD.
1. Dispense 2 ul/well media
2. Dispense 23 nl/well compounds
3. Dispense 4 ul/well Giardia trophozoites at a concentration of 100 cells/well
4. Incubate 48 hrs at 37 deg C anaerobically
5. Dispense 4 ul/well ATPLite 1-Step Luminescence assay kit
6. Incubate 15-30 min at room temperature
7. Read luminescence signal on ViewLux plate reader
Background: Quantitative high-throughput screening tests each substance at several concentrations.
For the compound `Cc1cc(C)cc(OCC(=O)N/N=C/c2ccc([N+](=O)[O-])o2)c1`, the Potency is 579 nM (active).

`O=[N+]([O-])c1ccc(/C=N/NC(=S)Nc2ccc(Cl)cc2Cl)s1`: the Potency was 3650 nM (active).

On to `CCOC(=O)c1cc([N+](=O)[O-])sc1NC(=O)CC`, for which the Potency was 1030 nM (active).

In the case of `CCN(CC)C(=O)CSc1nnc2nnc3cc(Cl)ccc3n12`, the Potency was 1300 nM (active).

For the compound `Cc1ccc(S(=O)(=O)N2[C@@H](c3ccc(F)cc3)C(C(=O)O)=CC[C@H]2c2ccc(Cl)cc2)cc1`, the Potency entry is “inactive”.

For `CN(C)CCCn1cnc2c(c1=N)C(c1ccccc1)c1ccc3ccccc3c1O2` (centres undefined), the Potency is 20500 nM (active).

`CS(=O)(=O)N1CCN(c2ccc([N+](=O)[O-])c3cccnc23)CC1`: the Potency was 1030 nM (active).

In the case of `O=[N+]([O-])c1nn(-c2ccc3c(c2)OCCO3)n(O)c1=NC1CCCCCC1`, the Potency is 2050 nM (active).

Regarding `O=C(O)CCCCCNS(=O)(=O)c1cccc2c1C(=O)c1ccccc1C2=O`, the Potency was 3650 nM (active).

With `Cc1cc(C(=O)N/N=C/c2ccc([N+](=O)[O-])o2)c(C)o1`, the Potency is 579 nM (active).

Regarding `O=C(c1ccc([N+](=O)[O-])o1)N1CCc2ccccc2C1`, the Potency was 2900 nM (active).

For the compound `Cc1nc(C)c(C(=O)Nc2ncc([N+](=O)[O-])s2)o1`, the Potency was 1160 nM (active).

Turning to `C=Cc1ccc(CN2CCCN(Cc3ccc(F)cc3)S2(=O)=O)cc1`, the Potency entry was “inactive”.

As for `CC1C/C(=C/c2ccncc2)C(=O)/C(=C/c2ccncc2)C1` (centres undefined), the Potency is 11600 nM (active).

`CC(=O)CSc1ccc(-c2nc3cc(C)c(C)cc3[nH]2)cn1`: the Potency is 2050 nM (active).

For the compound `O=C(Nc1nnc(SCC(=O)N2CCOCC2)s1)c1ccccc1`, the Potency was 5160 nM (active).

Turning to `O=C(NCC(c1ccc(F)cc1)N1CCOCC1)c1ccc([N+](=O)[O-])o1` (centres undefined), the Potency is 1300 nM (active).

For the compound `Cc1ccc(CNC(=O)c2cc(S(=O)(=O)N3CCOCC3)cn2C)cc1`, the Potency entry is “inactive”.

Turning to `CC(=O)c1ccc(NC(=O)CSc2ccsc2[N+](=O)[O-])cc1`, the Potency is 918 nM (active).

Regarding `N#Cc1ccccc1S(=O)(=O)N1CCN(C(=O)c2cn(-c3ccccc3)nc2-c2cccnc2)CC1`, the Potency is 6500 nM (active).

With `O=c1c([N+](=O)[O-])cc(C(F)(F)F)cn1Cc1c(Cl)cccc1Cl`, the Potency was 1300 nM (active).

On to `O=C(Nc1nc2cc3c(cc2s1)OCCO3)c1ccc([N+](=O)[O-])o1`, for which the Potency is 579 nM (active).

Regarding `Cc1cc(C)nc(N/N=C/c2ccc([N+](=O)[O-])o2)n1`, the Potency was 1300 nM (active).

Turning to `COc1ccc(C2CC(c3ccccc3)Nc3ncnn32)cc1` (centres undefined), the Potency entry was “inactive”.

Regarding `Cc1ccc(S(=O)(=O)N2[C@@H](c3ccc(F)cc3)C(C(=O)O)=CC[C@H]2c2ccc3c(c2)OCO3)cc1`, the Potency entry is “inactive”.

Take `Cc1nc2ccccc2n1/N=C/c1ccc([N+](=O)[O-])s1`: the Potency was 1630 nM (active).

Regarding `O=C(Nc1ccccc1N1CCOCC1)c1ccc([N+](=O)[O-])s1`, the Potency was 2050 nM (active).

`CCN(CC)S(=O)(=O)c1ccc(N2CCCC2)c(NC(=O)c2ccc([N+](=O)[O-])o2)c1`: the Potency is 1450 nM (active).

As to `COc1ccc(Cn2ccnc2SCC(=O)NC2CCCC2)cc1`, the Potency result is “inactive”.

Regarding `CC(=O)N(/N=C/c1ccc([N+](=O)[O-])o1)c1nc2ccccc2c(=O)n1-c1ccccc1`, the Potency is 1030 nM (active).

For the compound `Cc1ccc(OCC(=O)N(C)CC(=O)Nc2ccc(Cl)c(C(F)(F)F)c2)c([N+](=O)[O-])n1`, the Potency is 5790 nM (active).

For the compound `Cc1ccc(-c2cnc3cc(C)nn3c2)cc1`, the Potency was 5790 nM (active).

For `COc1ccc(S(=O)(=O)Nc2c(O)c3ccccc3oc2=O)cc1`, the Potency result is “inactive”.

Turning to `Cc1c(NC2(C#N)CCCC2)c(=O)n(-c2ccccc2)n1C`, the Potency result is “inactive”.

In the case of `CCn1nnc(NC(=O)c2ccc(C(C)(C)C)cc2)n1`, the Potency is 7290 nM (active).

In the case of `O=C1/C(=C/c2ccncc2)CCC/C1=C\c1ccncc1`, the Potency is 18300 nM (active).

In the case of `CC(C)(C)c1ccc2c(c1)OC(C(=O)N/N=C/c1ccc([N+](=O)[O-])o1)CO2` (centres undefined), the Potency is 818 nM (active).

On to `Cc1c(Nc2nc3ccccc3n3cnnc23)cccc1[N+](=O)[O-]`, for which the Potency is 9180 nM (active).

Turning to `CC(C)(C)n1nc(-c2ccc(Cl)cc2)c2c(N)ncnc21`, the Potency was 14500 nM (active).

Consider `O=C(c1ccc([N+](=O)[O-])o1)N1CCc2ccccc21`, for which the Potency was 1300 nM (active).

In the case of `C#CCCOC(=O)Nc1ccccc1`, the Potency entry is “inactive”.

As to `O=C(Nc1ccccc1C(=O)O)c1ccc(NC(=O)C2CC2)cc1`, the Potency was 4100 nM (active).

`Cc1cc(C)n(S(=O)(=O)c2ccccc2[N+](=O)[O-])n1`: the Potency is 1830 nM (active).

Take `C(=NN1CCCCCC1)c1ccc2ccccc2n1`: the Potency was 1030 nM (active).

As for `CCOC(=O)c1ccc(NS(C)(=O)=O)cc1`, the Potency entry is “inactive”.

Regarding `O=C1c2ccccc2C(=O)c2[nH]cnc21`, the Potency is 2590 nM (active).

`CC1S/C(=C(\C#N)C(N)=O)N(c2ccc(F)cc2)C1=O` (centres undefined): the Potency result was “inactive”.

For `Cc1[nH]n(S(=O)(=O)Cc2ccccc2)c(=O)c1N=Nc1ccccc1Cl`, the Potency is 2310 nM (active).

For the compound `O=C(c1ccco1)N1CCN(c2c([N+](=O)[O-])nn(-c3ccc(Cl)cc3)[n+]2[O-])CC1`, the Potency was 918 nM (active).

With `Cc1cc(C(=O)COc2cccnc2[N+](=O)[O-])c(C)n1-c1ccccc1`, the Potency was 365 nM (active).

As to `Cc1ccc(OCC(=O)c2cc(C)n(C)c2C)c([N+](=O)[O-])n1`, the Potency is 1450 nM (active).

Regarding `COc1ccc(C(=S)NC2CCCCC2)cc1`, the Potency is 1030 nM (active).

Regarding `CC(C)Cn1[nH]c2c3c(ccc2c1=O)C(=O)c1ccccc1C3=O`, the Potency is 1450 nM (active).

As for `O=C(CNC(=O)Cc1ccccc1)N=Nc1c(O)[nH]c2ccc(Br)cc12`, the Potency entry was “inactive”.

With `O=C(NN(c1ccccc1)c1ccccc1)c1ccc([N+](=O)[O-])o1`, the Potency was 1830 nM (active).

Turning to `CC(=O)OCON[N+]([O-])=NC(C)C`, the Potency was 918 nM (active).

Regarding `Cc1ccc(CN=c2c([N+](=O)[O-])nn(-c3ccc(Cl)cc3)n2O)cc1`, the Potency was 7290 nM (active).

With `O=C(NCC1CCN(Cc2ccc(F)cc2)CC1)Nc1cc(F)ccc1F`, the Potency entry is “inactive”.

Turning to `COc1ccc2c3n([n+]([O-])c2c1)CCN=C3c1ccc(Cl)cc1`, the Potency is 579 nM (active).

Take `Cc1onc(-c2ccccc2)c1C(=O)Nc1ncc([N+](=O)[O-])s1`: the Potency is 579 nM (active).

With `COc1ccc(CC(=O)Nc2ncc([N+](=O)[O-])s2)cc1OC`, the Potency was 259 nM (active).

As to `O=C(COc1cccnc1[N+](=O)[O-])Nc1ncc(Cl)cc1Cl`, the Potency is 4600 nM (active).

Take `O=C1NC(=S)S/C1=C\C=C\c1ccc([N+](=O)[O-])o1`: the Potency was 326 nM (active).

For `CC(=O)O[C@]1(C(C)=O)CCC2C3CCC4=C/C(=N/OCC(=O)O)CC[C@]4(C)C3CC[C@@]21C` (some centres undefined), the Potency entry was “inactive”.

For the compound `CCCSc1nc2c(cnn2-c2ccc(C)c(C)c2)c(=O)[nH]1`, the Potency result was “inactive”.

Turning to `O=C(N/N=C/c1ccc([N+](=O)[O-])s1)c1cccnc1`, the Potency is 2310 nM (active).

As for `COc1ccc(NS(=O)(=O)c2ccc(S(=O)(=O)N(C)C)cc2)cc1S(N)(=O)=O`, the Potency entry is “inactive”.

Turning to `CC(C)OC(=O)Nc1ccc2c(c1)N(C(=O)N1CCN(C)CC1)c1ccccc1CC2`, the Potency is 4100 nM (active).

`COc1cc(C2CC(=O)Oc3cc(C)c(Cl)c(C)c32)cc(OC)c1OC` (centres undefined): the Potency entry was “inactive”.

Turning to `Cc1nnc(N/N=C/c2cccs2)[nH]c1=O`, the Potency result is “inactive”.

Consider `O=C(c1ccc([N+](=O)[O-])o1)N1CCOCC1`, for which the Potency was 1830 nM (active).

`Cc1ccc(NC(=O)c2ccc([N+](=O)[O-])o2)c(C)c1`: the Potency was 1300 nM (active).

With `O=C(Nc1ccc(NC(=O)c2ccc([N+](=O)[O-])o2)cc1Cl)c1ccco1`, the Potency was 1030 nM (active).

For `COc1cc(/C=C2\SC(=O)N(c3ccc(Cl)cc3)C2=O)cc([N+](=O)[O-])c1O`, the Potency is 4100 nM (active).

Take `CN(C(=O)c1cc([N+](=O)[O-])ccc1NCc1cccnc1)c1ccccc1`: the Potency entry is “inactive”.

As for `CCOC(=O)C1CCN(c2c([N+](=O)[O-])c(C(Cl)Cl)nn2-c2ccccc2)CC1`, the Potency was 2900 nM (active).

For `CC1CCCN(C(=O)c2ccc([N+](=O)[O-])o2)C1` (centres undefined), the Potency is 5160 nM (active).

For the compound `CC(C)(C)[C@H](N)C(=O)N[C@H]1CCC2C3CC=C4C[C@@H](O)CC[C@]4(C)C3CC[C@@]21C` (some centres undefined), the Potency was 2900 nM (active).

Consider `Cc1ccc(C(C(=O)NCc2ccco2)N(C(=O)CNC(=O)c2cccs2)c2c(C)cccc2C)cc1` (centres undefined), for which the Potency is 818 nM (active).

Turning to `Cc1ccc(N/C(C(Cl)=C(Cl)Cl)=C(/Cl)[N+](=O)[O-])c(C)c1`, the Potency was 818 nM (active).

`CCCC/C=C/C(NC(=O)c1ccc(C(=O)OC)cc1)c1ccccc1` (centres undefined): the Potency result is “inactive”.

For `C[C@@H]1CC=C[C@H]2[C@H]1C(=O)N(Cc1ccccc1)[C@H]2c1ccc2ccccc2c1/C=C/c1ccccc1`, the Potency result is “inactive”.

On to `Cc1ccccc1N1CCN(Cc2ccc([N+](=O)[O-])o2)CC1`, for which the Potency was 1160 nM (active).

For `CN1C(=O)/C(=C/c2ccc(O)c([N+](=O)[O-])c2)NC1=S`, the Potency was 3260 nM (active).

As for `C=CCn1c(C)cc(C(=O)COC(=O)c2n[nH]c(=O)c3ccccc23)c1C`, the Potency was 4600 nM (active).

As to `O=C(Cc1ccc(-n2c(=O)c3sccc3n(CC(=O)Nc3ccccc3)c2=O)cc1)NCc1ccco1`, the Potency entry was “inactive”.

On to `COc1cc(NC(=O)c2ccc([N+](=O)[O-])o2)ccc1NC(=O)c1ccco1`, for which the Potency was 579 nM (active).

As for `CN(C(=O)c1ccc(F)c(S(=O)(=O)N2CCOCC2)c1)C1CCCCC1`, the Potency entry is “inactive”.

With `O=C1C2C3C=CC(C3)C2C(=O)N1Nc1ccc([N+](=O)[O-])cc1[N+](=O)[O-]` (centres undefined), the Potency is 4100 nM (active).
